Test results published in PubChem BioAssay AID1159577 (Broad Institute, 2015).
Out of some 1,300 compounds screened, about 240 (18%) were called active. About 8% were inconclusive and are not listed. No rule for the calls is given here. The list is a sample of the results. Measured potencies and affinities stand elsewhere.

assay: toxicity to human hepatoma HepG2 cells – cell-based, cherry-picked samples, cytotoxicity control, dose response (AID 1159577); conditions: HepG2 cytotoxicity counterscreen, plate reader; series mostly up to 19.5 µM

SMILES | outcome
COc1ccc(C#Cc2ccc3c(c2)O[C@@H](CN(C)C(=O)Nc2cccc(OC)c2)[C@@H](C)CN([C@H](C)CO)S3(=O)=O)cc1 | inactive
O=C(c1ccccn1)N1CC2(C1)[C@@H](c1ccccc1)[C@H](CO)N2Cc1ccc(Cl)cc1 | inactive
COc1ccc(C#Cc2ccc([C@H]3[C@H]4CN(C(=O)c5ccc(F)cc5)CC(=O)N4[C@H]3CO)cc2)cc1 | inactive
C[C@H](CO)N1C[C@H](C)[C@@H](CN(C)C(=O)Nc2ccc(F)cc2)OCc2ccccc2-c2c(n(C)c3ccccc23)C1=O | inactive
COc1ccc2c3c([nH]c2c1)[C@@H](CO)N(C(=O)Cc1ccccc1)CC31CCN(C(=O)Cc2ccccc2)CC1 | inactive
CCC(=O)N1CC2(C1)CN(C(=O)Nc1ccccc1F)[C@H](CO)c1[nH]c3cc(OC)ccc3c12 | inactive
CCC(=O)N1CC2(CCN(C(=O)Nc3ccccc3F)CC2)c2c([nH]c3cc(OC)ccc23)[C@H]1CO | inactive
COc1ccc2c3c([nH]c2c1)[C@@H](CO)N(C(=O)c1cccc(F)c1)CC31CCN(C(=O)c2ccccc2)CC1 | inactive
COc1cccc(-c2ccc3c(c2)[C@@H]2[C@@H](CCN2C(=O)C2CCCC2)[C@H](CO)N3)c1 | inactive
CN(C)c1ccc2c(c1)[C@@H]1C[C@@H](CC(=O)N3CCc4ccccc4C3)O[C@@H](CO)[C@@H]1O2 | inactive
O=C(c1ccc(F)cc1)N1CC(=O)N2[C@H](CO)[C@H](c3ccc(C#Cc4ccc(F)cc4)cc3)[C@H]2C1 | inactive
CCC(=O)N1CCC2(CC1)CN(Cc1cc(F)ccc1F)[C@@H](CO)c1[nH]c3cc(OC)ccc3c12 | inactive
COc1cccc(C#Cc2ccc([C@H]3[C@@H](C#N)N(C(=O)C4CCCC4)[C@@H]3CO)cc2)c1 | inactive
COc1ccccc1C#Cc1ccc([C@H]2[C@@H](C#N)N(C(=O)C3CCCCC3)[C@H]2CO)cc1 | inactive
COc1cccc(C#Cc2ccc([C@@H]3[C@@H](C#N)N(C(=O)C4CCCCC4)[C@H]3CO)cc2)c1 | inactive
COc1ccccc1C#Cc1ccc([C@@H]2[C@H](C#N)N(C(=O)C3CCCC3)[C@H]2CO)cc1 | inactive
COCC(=O)N1CC2(C1)CN(Cc1ccccc1F)[C@@H](CO)c1[nH]c3cc(OC)ccc3c12 | inactive
C[C@H](CO)N1C[C@H](C)[C@@H](CN(C)C(=O)C2CCCCC2)Oc2ncc(/C=C/c3ccccc3)cc2C1=O | inactive
O=C(C[C@H]1C=C[C@H](NC(=O)Cc2ccccn2)[C@H](CO)O1)NCCc1ccccc1 | inactive
C[C@H]1CN([C@@H](C)CO)S(=O)(=O)c2ccc(C#Cc3ccccc3)cc2O[C@@H]1CN(C)C(=O)C1CC1 | inactive
O=C(C[C@H]1C=C[C@@H](NC(=O)Nc2ccccc2F)[C@H](CO)O1)NCc1ccc(-c2ccccc2)cc1 | inactive
O=C(c1ccccc1F)N1CC[C@H]2[C@H](CO)Nc3ccc(C#Cc4ccc(F)cc4)cc3[C@H]21 | inactive
COc1ccccc1C#Cc1ccc2c(c1)[C@H]1NCC[C@H]1[C@@H](CO)N2 | inactive
O=C(c1cccc(F)c1)N1CC[C@H]2[C@H](CO)Nc3ccc(C#Cc4cccc(F)c4)cc3[C@H]21 | inactive

SMILES | outcome
OC[C@@H]1Nc2ccc(C#Cc3cccc(F)c3)cc2[C@@H]2NCC[C@H]12 | inactive
COc1ccc(CN2C[C@@H](C)[C@H](OC)CN(C)C(=O)c3ccc(NC(=O)c4nc5ccccc5s4)cc3OC[C@H]2C)cc1 | inactive
CCCN(C)C[C@@H]1Oc2cc(C#Cc3ccccc3)ccc2S(=O)(=O)N([C@@H](C)CO)C[C@@H]1C | inactive
COc1cccc(NC(=O)N2[C@@H](CO)[C@H](c3ccccc3)[C@@H]2CNCC(C)C)c1 | inactive
O=C(c1cccc(F)c1)N1CC(=O)N2[C@H](CO)[C@H](c3ccc(-c4cccnc4)cc3)[C@H]2C1 | inactive
CO[C@H]1CN(C)C(=O)c2cc(NC(=O)c3cc(C)on3)ccc2OC[C@H](C)N(C(=O)C2CC2)C[C@H]1C | inactive
COc1ccc2c3c(n(C)c2c1)[C@@H](CO)N(C(=O)C1CC1)CC31CN(C(=O)Nc2cccc(F)c2)C1 | inactive
C[C@H](CO)N1C[C@H](C)[C@@H](CN(C)C(=O)c2ccccc2F)Oc2ncc(C#Cc3cccc(F)c3)cc2C1=O | inactive
COCC#Cc1ccc([C@H]2[C@H](CO)N3C(=O)CN(C(=O)CN4CCOCC4)C[C@@H]23)cc1 | inactive
COc1ccc(C#Cc2ccc3c(c2)[C@@H]2[C@@H](CCN2C(=O)C2CCCC2)[C@H](CO)N3)cc1 | inactive
CC(C)(C)[S@@](=O)N1Cc2cc(C(=O)NCCN3CCCCC3)nc(-c3cccc(-c4ccc(C#N)cc4)c3)c2[C@H]1CCO | inactive
CN1CCN(C(=O)C[C@H]2C[C@@H]3c4cc(NC(=O)Nc5ccc(C(F)(F)F)cc5)ccc4O[C@@H]3[C@@H](CO)O2)CC1 | inactive
COCC(=O)N1CC2(C1)CN(C(=O)CN1CCOCC1)[C@@H](CO)c1c2c2ccc(OC)cc2n1C | inactive
CCCN(C)C[C@H]1Oc2cc(C#Cc3cccnc3)ccc2S(=O)(=O)N([C@H](C)CO)C[C@H]1C | inactive
CO[C@H]1CN(C)C(=O)c2ccc(NC(=O)CC(F)(F)F)cc2OC[C@@H](C)N(CC2CC2)C[C@H]1C | inactive
CCCC#Cc1ccc2c(c1)O[C@H](CN(C)C(=O)Nc1ccc(OC)cc1)[C@H](C)CN([C@H](C)CO)S2(=O)=O | inactive
N#Cc1ccc(-c2ccc3c(c2)[C@@H]2[C@@H](CCN2C(=O)C2CCC2)[C@@H](CO)N3)cc1 | inactive
COc1ccc(CN2CC3(C2)CN(Cc2ccc4c(c2)OCO4)[C@H](CO)c2[nH]c4cc(OC)ccc4c23)cc1 | inactive
COc1ccc2c3c([nH]c2c1)[C@@H](CO)N(C(C)=O)CC31CN(C(=O)CN2CCOCC2)C1 | inactive
COc1ccc2c3c([nH]c2c1)[C@@H](CO)N(C(=O)CN(C)C)CC31CCN(CC2CCCCC2)CC1 | inactive
COc1ccc(CN2CC3(CN(C(C)=O)C3)c3c([nH]c4cc(OC)ccc34)[C@@H]2CO)cc1 | inactive
CO[C@H]1CN(C)C(=O)c2cc(NC(=O)c3ccccc3F)ccc2OC[C@H](C)N(C)C[C@H]1C | inactive
COc1ccccc1CNC(=O)C[C@H]1C[C@@H]2c3cc(NC(=O)Nc4ccc(C(F)(F)F)cc4)ccc3O[C@@H]2[C@H](CO)O1 | inactive
C[C@H]1CN([C@@H](C)CO)C(=O)Cc2cc(NC(=O)CCC(F)(F)F)ccc2O[C@H]1CN(C)S(C)(=O)=O | inactive

SMILES | outcome
COc1ccccc1C#Cc1ccc2c(c1)[C@H]1[C@H](CCN1C(=O)CN1CCOCC1)[C@@H](CO)N2 | inactive
CO[C@@H]1CN(C)C(=O)c2ccc(NC(=O)Nc3ccccc3F)cc2OC[C@@H](C)N(CC2CC2)C[C@H]1C | inactive
C[C@H](CO)N1C[C@H](C)[C@H](CN(C)C(=O)Cc2ccncc2)Oc2cc(C#CC3CCCC3)ccc2S1(=O)=O | inactive
COc1ccc(CN2C[C@@H](C)[C@@H](OC)CN(C)C(=O)c3cc(NC(=O)c4nc5ccccc5s4)ccc3OC[C@H]2C)cc1 | inactive
CCCN(C)C[C@@H]1Oc2cc(C#Cc3ccncc3)ccc2S(=O)(=O)N([C@H](C)CO)C[C@@H]1C | inactive
COc1ccc(NC(=O)N(C)C[C@@H]2Oc3cc(-c4ccc(C)cc4)ccc3S(=O)(=O)N([C@H](C)CO)C[C@H]2C)cc1 | inactive
CCS(=O)(=O)N1CCCCN2[C@H](CO)[C@H](c3ccc(C#Cc4ccccc4OC)cc3)[C@@H]2C1 | inactive
CCC(=O)Nc1ccc2c(c1)OC[C@@H](C)N(Cc1cccc(F)c1)C[C@@H](C)[C@H](OC)CN(C)C2=O | inactive
CCCNC(=O)Nc1ccc2c(c1)OC[C@@H](C)N(Cc1ccccc1)C[C@@H](C)[C@H](OC)CN(C)C2=O | inactive
COCC(=O)N1[C@H](C#N)[C@@H](c2ccccc2C2=CCCC2)[C@@H]1CO | inactive
COc1ccc2c3c(n(C)c2c1)[C@H](CO)N(C(=O)Nc1ccc(F)cc1)CC31CN(C(=O)c2ccc3c(c2)OCO3)C1 | inactive
C[C@H]1CN([C@@H](C)CO)C(=O)c2ccccc2-c2ccccc2CO[C@H]1CN(C)Cc1ccc(Oc2ccccc2)cc1 | inactive
C[C@H]1CN([C@@H](C)CO)C(=O)c2ccccc2-c2ccccc2CO[C@H]1CN(C)Cc1cccc(C(F)(F)F)c1 | inactive
C[C@@H]1CN([C@@H](C)CO)C(=O)c2ccccc2-c2ccccc2CO[C@H]1CN(C)C(=O)Nc1cccc(C(F)(F)F)c1 | inactive
C[C@@H]1CN([C@H](C)CO)C(=O)c2ccccc2-c2ccccc2CO[C@H]1CN(C)C(=O)Nc1cccc(C(F)(F)F)c1 | inactive
C[C@H]1CN([C@@H](C)CO)C(=O)c2ccccc2-c2ccccc2CO[C@H]1CN(C)Cc1ccc(-c2ccccc2)cc1 | inactive
C[C@@H]1CN([C@H](C)CO)C(=O)c2ccccc2-c2ccccc2CO[C@@H]1CN(C)Cc1ccc(C(F)(F)F)cc1 | inactive
C[C@H](CO)N1C[C@H](C)[C@H](CN(C)C(=O)Nc2ccc(N3CCCCC3)cc2)OCc2cnnn2CCCC1=O | inactive
CCCC(=O)N1CC2(C1)CN(Cc1ccccc1F)[C@H](CO)c1c2c2ccc(OC)cc2n1C | inactive
COc1ccc2c3c([nH]c2c1)[C@@H](CO)N(Cc1cccc(Cl)c1)CC31CCN(C(C)=O)CC1 | inactive
CN(C)c1ccc2c(c1)[C@@H]1C[C@H](CC(=O)N3CCc4ccccc4C3)O[C@@H](CO)[C@@H]1O2 | inactive
CO[C@@H]1CN(C)C(=O)c2ccc(NC(=O)NC3CCCCC3)cc2OC[C@@H](C)N(CCc2ccccc2)C[C@H]1C | inactive
